From PubChem BioAssay (NCATS)
Where “and” joins values, the source holds several entries; their conditions need not be identical. Equal values may be shown once. Records with an inconclusive call do not appear. Calls of active or inactive are those of the source. Unless noted, calls come from the whole dose curve; as a rule, active = well fitted curve in either direction with a large enough effect (not every such curve was filed as active); inconclusive = small, poorly fitted or top-dose-only effect, or another doubt; inactive = flat fitted curve, though single readings scatter.

Assays:
[1] = molecular target: Lysosomal acid glucosylceramidase (Homo sapiens) (UniProt P04062); test: Glucocerebrosidase-p2 (AID 348; in the data active = potency below about 10 µM; note: potency is the fitted concentration of half-maximal effect); conditions: purified GBA, blue fluorogenic substrate, 40 min
Lysosomal acid glucosylceramidase (Homo sapiens), sequence (P04062 whole entry, looked up): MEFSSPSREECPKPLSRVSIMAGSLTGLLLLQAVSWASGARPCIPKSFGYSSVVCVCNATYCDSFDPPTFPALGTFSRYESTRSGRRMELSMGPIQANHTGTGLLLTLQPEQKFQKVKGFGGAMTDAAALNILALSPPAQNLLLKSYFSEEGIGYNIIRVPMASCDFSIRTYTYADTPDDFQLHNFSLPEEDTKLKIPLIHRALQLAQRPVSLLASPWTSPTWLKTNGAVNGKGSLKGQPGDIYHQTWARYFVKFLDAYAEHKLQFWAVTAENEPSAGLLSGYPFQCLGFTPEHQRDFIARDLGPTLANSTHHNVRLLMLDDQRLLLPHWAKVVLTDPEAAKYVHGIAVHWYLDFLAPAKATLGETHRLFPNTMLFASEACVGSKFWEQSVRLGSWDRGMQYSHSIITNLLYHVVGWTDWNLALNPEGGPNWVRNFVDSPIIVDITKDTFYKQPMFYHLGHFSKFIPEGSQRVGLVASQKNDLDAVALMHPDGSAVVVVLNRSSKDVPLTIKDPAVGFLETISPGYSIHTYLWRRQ
In short: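 Compounds titrated from 0.6 nM upwards against 0.2 nM enzyme in pH 5.9 citric acid/KH2PO4, taurocholate, tween-20; blue fluorogenic substrate 80 uM, 40 min room temperature, stopped and read Ex 365/Em 440 for AC50.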

[2] = AP1 Signaling Pathway (AID 357); conditions: ME-180 AP-1-bla reporter, EGF-induced, beta-lactamase ratio, 5 h; at 7.69 µM (top of the series) unless noted;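 note: ME-180 reporter cells stimulated with EGF at its EC50 level; % is set by controls: 0 for no effect and ±100 for the full control effect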
In short: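 Beta-lactamase reporter under AP-1 response element, ME-180 background. Stimulus: EC50 EGF. Compound exposure 5 h, 37 °C. Detection: CCF4, 2.5 h RT, 460/530 nm. Values: AC50 from titration.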

[3] = NFAT Signaling Pathway (AID 444); conditions: Jurkat NFAT-bla M1, carbachol, beta-lactamase ratio, 5 h; at 7.69 µM (top of the series) unless noted;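 note: carbachol stimulus at about its EC50 of 1 µM final; % is set by controls: 0 for no effect and ±100 for the full control effect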
In short: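 Read-out: CCF4 FRET ratio (460 nm/530 nm) after 1 h RT dye loading, used for %activity and AC50 from titration series. Cells: Jurkat NFAT-β-lactamase/M1 line, treated with compound plus 1 uM carbachol for 5 h, 37 °C.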

[4] = Stat Signaling Pathway (AID 446); conditions: ME-180 SIE beta-lactamase reporter, IL-6 stimulated, 5 h; at 7.69 µM (top of the series) unless noted;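 note: ME-180 cervical cancer cells given 40 pM IL-6 alongside compound; SIE-controlled beta-lactamase reporter measured as 460/530 nm FRET emission ratio; % is set by controls: 0 for no effect and ±100 for the full control effect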
In short: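 ME-180 cells carrying a SIE-driven beta-lactamase reporter are stimulated with 40 pM IL-6 for 5 h at 37C in the presence of compound. The 460/530 nm FRET substrate ratio is read after 2.5 h at RT. Data are normalised to 300 pM IL-6 and to 125 nM JAK inhibitor controls.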

[5] = molecular target: Glucocorticoid receptor (Homo sapiens) (UniProt P04150); test: GR-GFP Redistribution (AID 450;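 active = compounds whose dose series gives a full or clear partial fitted curve of increased nuclear translocation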; note: potency is the fitted concentration of half-maximal effect); conditions: U2OS GR-GFP nuclear translocation, laser cytometry, 2 h
Glucocorticoid receptor (Homo sapiens), sequence (P04150 whole entry, looked up, the tested form may be a part): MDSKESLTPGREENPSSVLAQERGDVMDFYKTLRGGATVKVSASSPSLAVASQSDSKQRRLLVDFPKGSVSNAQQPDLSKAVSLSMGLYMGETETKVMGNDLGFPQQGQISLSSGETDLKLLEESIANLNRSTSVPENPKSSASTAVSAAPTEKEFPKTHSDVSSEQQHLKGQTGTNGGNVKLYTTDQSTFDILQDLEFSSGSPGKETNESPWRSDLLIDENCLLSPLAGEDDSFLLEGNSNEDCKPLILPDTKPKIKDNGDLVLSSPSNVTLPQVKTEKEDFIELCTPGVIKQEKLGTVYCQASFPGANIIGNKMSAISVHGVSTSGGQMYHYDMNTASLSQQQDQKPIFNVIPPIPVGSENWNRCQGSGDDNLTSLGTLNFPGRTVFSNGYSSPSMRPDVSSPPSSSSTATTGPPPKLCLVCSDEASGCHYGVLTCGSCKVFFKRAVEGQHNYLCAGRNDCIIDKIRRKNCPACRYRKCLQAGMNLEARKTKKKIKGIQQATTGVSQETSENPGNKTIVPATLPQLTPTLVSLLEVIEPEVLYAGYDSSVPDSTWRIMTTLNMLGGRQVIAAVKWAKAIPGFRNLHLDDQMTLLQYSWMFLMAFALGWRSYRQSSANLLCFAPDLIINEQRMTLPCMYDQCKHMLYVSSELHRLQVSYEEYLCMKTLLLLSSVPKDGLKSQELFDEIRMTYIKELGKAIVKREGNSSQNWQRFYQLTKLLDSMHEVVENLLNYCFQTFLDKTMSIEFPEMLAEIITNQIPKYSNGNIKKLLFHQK

[6] = molecular target: Glucocorticoid receptor (Homo sapiens) (UniProt P04150); test: GR-EFC Redistribution (AID 451; calls by dose curve; note: potency is the fitted concentration of half-maximal effect); conditions: CHO-K1 GR-EFC translocation, beta-gal luminescence, 2 h
In short: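 Translocation of GR-ED fusion to nuclear EA restores b-gal, read by luminescence after 1 h room-temperature detection. Engineered CHO-K1 biosensor cells, 1,000/well, exposed 2 h at 37 C to titrations up to 46 uM final.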

[7] = molecular target: Mitogen-activated protein kinase 10 (Mus musculus) (UniProt Q61831); test: JNK3 AlphaScreen Assay (AID 530); conditions: JNK3 lysate, c-Jun phosphorylation; series mostly up to 11.4 µM;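 note: kinase came from lysate of stimulated human HepG2 cells; signal reports phosphorylation of biotinylated GST-cJun 1-79 at Ser73 with 10 µM ATP; % is set by controls: 0 for no effect and ±100 for the full control effect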
In short: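 Room-temperature AlphaScreen kinase assay; pre-activated HepG2 lysate as JNK3 source, biotin-GST-cJun(1-79) substrate, 10 uM ATP, compound 15 min preincubation.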

[8] = molecular target: 3',5'-cyclic-AMP phosphodiesterase 4B (Homo sapiens) (UniProt Q07343); test: qHTS Assay for Inhibitors of PDE-IV (AID 607; active = well fitted activation curve with a large enough effect in the main read-out, with a control signal flat, not every such curve was filed as active; note: % of control where 0% means no effect); conditions: HEK293 ACTOne CNG channel cells, membrane potential fluorescence; series mostly up to 22.9 µM
3',5'-cyclic-AMP phosphodiesterase 4B (Homo sapiens), sequence (Q07343 whole entry, looked up): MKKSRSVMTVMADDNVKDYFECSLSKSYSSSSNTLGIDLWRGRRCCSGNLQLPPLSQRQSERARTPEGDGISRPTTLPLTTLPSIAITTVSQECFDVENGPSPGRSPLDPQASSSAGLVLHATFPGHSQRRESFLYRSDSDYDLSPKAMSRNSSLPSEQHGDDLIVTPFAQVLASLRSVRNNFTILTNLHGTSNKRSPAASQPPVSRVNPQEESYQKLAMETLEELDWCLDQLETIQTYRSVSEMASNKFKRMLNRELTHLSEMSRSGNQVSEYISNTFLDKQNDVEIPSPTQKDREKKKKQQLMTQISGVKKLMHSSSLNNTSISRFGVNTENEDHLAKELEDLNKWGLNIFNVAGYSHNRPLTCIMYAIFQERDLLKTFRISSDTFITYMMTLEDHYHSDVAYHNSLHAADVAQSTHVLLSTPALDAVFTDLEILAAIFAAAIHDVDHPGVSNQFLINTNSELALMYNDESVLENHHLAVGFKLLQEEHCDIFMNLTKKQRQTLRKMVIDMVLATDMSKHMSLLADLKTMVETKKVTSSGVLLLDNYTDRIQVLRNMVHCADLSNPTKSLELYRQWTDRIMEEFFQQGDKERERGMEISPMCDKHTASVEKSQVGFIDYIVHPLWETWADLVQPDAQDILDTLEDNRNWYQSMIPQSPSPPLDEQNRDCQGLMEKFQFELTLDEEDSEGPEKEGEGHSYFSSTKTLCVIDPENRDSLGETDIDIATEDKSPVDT
In short: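 HEK293 ACTOne cells with CNG channel (1000/well), endogenous PDE4; membrane potential dye, compounds up to 22.9 uM final. Fluorescence Ex 535/Em 590; RO 20-1724 (100 uM final) as reference.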

C[N@@+]1(CC[N@@+]2(C)CCC[C@H]2c2cccnc2)CCC[C@@H]1c1cccnc1
inactive: Potency [1] > 11.4 µM | activity change, negative = inhibition [2] 28.9% | activity change, negative = inhibition [3] -16.4% | activity, negative = inhibition [4] -5.44% | Potency [5] > 46 µM | Potency [6] > 9.22 µM | Potency [7] | Potency [8]

NNC(=O)c1ccc(OCc2nc3ccccc3[nH]2)cc1
inactive: Potency [1] > 11.4 µM | activity change, negative = inhibition [2] -12.3% | activity change, negative = inhibition [3] 13.6% | activity, negative = inhibition [4] -6.78% | Potency [5] > 46 µM | Potency [6] > 9.22 µM | Potency [7] | Potency [8]

Cc1cc2c(=O)[nH]c(N)nc2nc1C
inactive: Potency [1] > 11.4 µM | activity change, negative = inhibition [2] 1.82% | activity change, negative = inhibition [3] 7.25% | activity, negative = inhibition [4] 9.62% | Potency [5] > 46 µM | Potency [6] > 9.22 µM | Potency [7] | Potency [8]

NC1=N[C@H](c2ccc(Cl)cc2)N(c2ccc(S(N)(=O)=O)cc2)C(N)=N1
inactive: Potency [1] > 11.4 µM | activity change, negative = inhibition [2] -2.15% | activity change, negative = inhibition [3] -10.1% | activity, negative = inhibition [4] -0.371% | Potency [5] > 46 µM | Potency [6] > 9.22 µM | Potency [7] | Potency [8]

N=C(N)SCCc1ccccn1
inactive: Potency [1] > 11.4 µM | activity change, negative = inhibition [2] -8.38% and 0.949% | activity change, negative = inhibition [3] 3.85% and 12.3% | activity, negative = inhibition [4] -5.15% and -3.19% | Potency [5] > 46 µM | Potency [6] > 9.22 µM | Potency [7] | Potency [8]

O=[N+]([O-])c1ccc2c(c1)c(S(=O)(=O)O)cc1nonc12
inactive: Potency [1] > 11.4 µM | activity change, negative = inhibition [2] -3.17% | activity change, negative = inhibition [3] 6.23% | activity, negative = inhibition [4] 19.1% | Potency [5] > 46 µM | Potency [6] > 9.22 µM | Potency [7] | Potency [8]

O=C1c2ccccc2C(=O)c2c(Nc3ccc4c5c(cccc35)C(=O)c3ccccc3-4)cccc21
inactive: Potency [1] > 11.4 µM | activity change, negative = inhibition [2] -3.08% | activity change, negative = inhibition [3] 6.45% | activity, negative = inhibition [4] 0.0671% | Potency [5] > 46 µM | Potency [6] > 9.22 µM | Potency [7] | Potency [8]

CC(C)c1cc(CN(C)C)c(O)c(C(C)(C)C)c1
inactive: Potency [1] > 11.4 µM | activity change, negative = inhibition [2] 1.46% | activity change, negative = inhibition [3] -5.67% | activity, negative = inhibition [4] -8.11% | Potency [5] > 46 µM | Potency [6] > 9.22 µM | Potency [7] | Potency [8]

NC(=O)NOC[C@@H]1NC(=O)NC1=O
inactive: Potency [1] > 11.4 µM | activity change, negative = inhibition [2] 0.037% | activity change, negative = inhibition [3] 8.44% | activity, negative = inhibition [4] 9.07% | Potency [5] > 46 µM | Potency [6] > 9.22 µM | Potency [7] | Potency [8]

O=C(O)CSCc1cccc2ccccc12
inactive: Potency [1] > 11.4 µM | activity change, negative = inhibition [2] -0.864% | activity change, negative = inhibition [3] 16.3% | activity, negative = inhibition [4] 2.65% | Potency [5] > 46 µM | Potency [6] > 9.22 µM | Potency [7] | Potency [8]

Cc1ccc(CN2CCN(Cc3ccc(C)o3)[C@@H](C)C2)o1
inactive: Potency [1] > 11.4 µM | activity change, negative = inhibition [2] -2.23% | activity change, negative = inhibition [3] -7.45% | activity, negative = inhibition [4] 1.61% | Potency [5] > 46 µM | Potency [6] > 9.22 µM | Potency [7] | Potency [8]

CN(CCC(=O)O)S(=O)(=O)c1ccccc1
inactive: Potency [1] > 11.4 µM | activity change, negative = inhibition [2] -0.615% | activity change, negative = inhibition [3] 15.6% | activity, negative = inhibition [4] 11.1% | Potency [5] > 46 µM | Potency [6] > 9.22 µM | Potency [7] | Potency [8]

CC(=O)CSCc1ccccn1
inactive: Potency [1] > 11.4 µM | activity change, negative = inhibition [2] 4.51% | activity change, negative = inhibition [3] -1.92% | activity, negative = inhibition [4] -2.34% | Potency [5] > 46 µM | Potency [6] > 9.22 µM | Potency [7] | Potency [8]

COCCn1c(=O)cnc2cnc(N3CCNCC3)nc21
inactive: Potency [1] > 11.4 µM | activity change, negative = inhibition [2] -9.65% | activity change, negative = inhibition [3] -7.03% | activity, negative = inhibition [4] -2.85% | Potency [5] > 9.22 µM | Potency [6] > 46 µM | Potency [7] | Potency [8]

O=C(O)C(=Cc1ccnc2ccccc12)C(=O)O
inactive: Potency [1] > 11.4 µM | activity change, negative = inhibition [2] -3.98% | activity change, negative = inhibition [3] 24.2% | activity, negative = inhibition [4] 9.09% | Potency [5] > 46 µM | Potency [6] > 9.22 µM | Potency [7] | Potency [8]

CCc1ccc(CCC(=O)O)nc1
inactive: Potency [1] > 11.4 µM | activity change, negative = inhibition [2] 0.964% | activity change, negative = inhibition [3] -3.46% | activity, negative = inhibition [4] -13.2% | Potency [5] > 46 µM | Potency [6] > 9.22 µM | Potency [7] | Potency [8]

Clc1ccc(CSc2ncnc3c2ncn3[C@@H]2CCCCO2)cc1
inactive: Potency [1] > 11.4 µM | activity change, negative = inhibition [2] -8.23% | activity change, negative = inhibition [3] 12.9% | activity, negative = inhibition [4] -14.7% | Potency [5] > 46 µM | Potency [6] > 9.22 µM | Potency [7] | Potency [8]

O=C(O)CCCCn1cnc2c(=S)nc[nH]c21
inactive: Potency [1] > 11.4 µM | activity change, negative = inhibition [2] 8.11% | activity change, negative = inhibition [3] 5.86% | activity, negative = inhibition [4] 6.11% | Potency [5] > 46 µM | Potency [6] > 9.22 µM | Potency [7] | Potency [8]

NC1=N[C@H](c2ccc(Cl)cc2)N(c2ccc(S(=O)(=O)Nc3ncccn3)cc2)C(N)=N1
inactive: Potency [1] > 11.4 µM | activity change, negative = inhibition [2] -10.6% | activity change, negative = inhibition [3] -0.0424% | activity, negative = inhibition [4] -0.946% | Potency [5] > 46 µM | Potency [6] > 9.22 µM | Potency [7] | Potency [8]

CC(C)[C@H](Nc1ncnc2nc[nH]c12)C(=O)O
inactive: Potency [1] > 11.4 µM | activity change, negative = inhibition [2] 7.63% | activity change, negative = inhibition [3] -3.53% | activity, negative = inhibition [4] -3.88% | Potency [5] > 46 µM | Potency [6] > 9.22 µM | Potency [7] | Potency [8]

CCCc1cc(COC)c(C#N)c(=O)[nH]1
inactive: Potency [1] > 11.4 µM | activity change, negative = inhibition [2] 1.77% | activity change, negative = inhibition [3] -2.55% | activity, negative = inhibition [4] 3.43% | Potency [5] > 46 µM | Potency [6] > 9.22 µM | Potency [7] | Potency [8]

CN(C)CCCN=C(N)N
inactive: Potency [1] > 11.4 µM | activity change, negative = inhibition [2] 11.7% | activity change, negative = inhibition [3] 4.78% | activity, negative = inhibition [4] 2.14% | Potency [5] > 46 µM | Potency [6] > 9.22 µM | Potency [7] | Potency [8]

Nc1nc(N)c(N=Nc2ccc(C(=O)O)c(O)c2)c(N)n1
inactive: Potency [1] > 11.4 µM | activity change, negative = inhibition [2] 2.15% | activity change, negative = inhibition [3] 15.4% | activity, negative = inhibition [4] -2.93% | Potency [5] > 46 µM | Potency [6] > 9.22 µM | Potency [7] | Potency [8]

NC(=O)C[C@@H](N)c1nn[nH]n1
inactive: Potency [1] > 11.4 µM | activity change, negative = inhibition [2] 9.01% | activity change, negative = inhibition [3] 14.8% | activity, negative = inhibition [4] 9.79% | Potency [5] > 46 µM | Potency [6] > 9.22 µM | Potency [7] | Potency [8]

NS(=O)(=O)c1ccc(NC(=O)Nc2cccc3ccccc23)cc1
inactive: Potency [1] > 11.4 µM | activity change, negative = inhibition [2] -4.66% | activity change, negative = inhibition [3] 12.6% | activity, negative = inhibition [4] -9.73% | Potency [5] > 46 µM | Potency [6] > 9.22 µM | Potency [7] | Potency [8]

O=C(NC1(C(=O)O)CCCC1)c1ccccc1
inactive: Potency [1] > 11.4 µM | activity change, negative = inhibition [2] -4.54% | activity change, negative = inhibition [3] 12% | activity, negative = inhibition [4] 6.79% | Potency [5] > 46 µM | Potency [6] > 9.22 µM | Potency [7] | Potency [8]

c1ccc(CO[C@H]2NCCN2Cc2ccccc2)cc1
inactive: Potency [1] > 11.4 µM | activity change, negative = inhibition [2] 11% | activity change, negative = inhibition [3] 9.93% | activity, negative = inhibition [4] 12.8% | Potency [5] > 46 µM | Potency [6] > 9.22 µM | Potency [7] | Potency [8]
